Experimental data from PubChem BioAssay (NCI).
This is part of a sample that, as a whole, favours compounds with a hit. Of some 79,000 tested, about 15% had one in any assay. Activity calls are given as the source filed them. Cut-off read from the data, not from the text of the source: active = growth inhibition above about 70%; inactive = the rest.

Assay: NCI Yeast Anticancer Drug Screen. Data for the mgt1 strain (AID 153)
Conditions: S. cerevisiae mgt1 mutant growth inhibition; at 1.2 µM; active compounds read high
How it was run: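 After exposure of the mgt1 yeast mutant to compound, growth was measured and reported as inhibition compared with vehicle controls.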

SMILES	growth inhibition
O=CC=C(c1ccccc1)c1ccccc1	-10% (inactive)
FC(F)(F)c1nc2nc(Cl)c(Cl)nc2n1CCCN1CCOCC1	0% (inactive)
BrCC[P+](c1ccccc1)(c1ccccc1)c1ccccc1	-61% (inactive)
N#CSc1ccc(S(N)(=O)=O)cc1	-81% (inactive)
O=[N+]([O-])c1ccc2nc3ccccc3cc2c1	-1% (inactive)
O=C(NC(Nc1ccc(F)c(Cl)c1)(C(F)(F)F)C(F)(F)F)C(C(F)(F)F)C(F)(F)F	26% (inactive)
O=C(/C=C\c1ccc(Cl)cc1Cl)c1cccs1	-4% (inactive)
O=C(NCCCCNCCCNC(=O)c1cc(-c2ccccc2)nc2ccccc12)c1cc(-c2ccccc2)nc2ccccc12	2% (inactive)
NC(=NCc1ccccc1)N/N=C\c1ccnc2ccccc12	-4% (inactive)
CCCCN(CCCC)CCSc1ccc(Cl)cc1	-4% (inactive)
COc1cc(C2C3=C(COC3=O)Oc3cc4c(cc32)OCO4)ccc1O (stereo not drawn)	-1% (inactive)
C#CCCCc1ccccc1	-19% (inactive)
CCc1ccc(NS(=O)(=O)c2ccccc2)c([N+](=O)[O-])c1	0% (inactive)
COc1ccc(C2c3cc4c(cc3OC(C)(O)C2C)OCO4)c(OC)c1 (stereo not drawn)	-5% (inactive)
COC(=O)c1ccc(CCC2=CC(=O)C(Br)=CC2=O)cc1	-6% (inactive)
NNC(=O)CCc1ccc2ccc3ccccc3c2c1	-2% (inactive)
Cn1c2ccccc2c(=O)c2cc(NC(=O)CCCCC(=O)Nc3ccc4c(c3)c(=O)c3ccccc3n4C)ccc21	1% (inactive)
CC(CC(C)(C)[N+](C)(C)C)[N+](C)(C)C (stereo not drawn)	-1% (inactive)
CC1CCN(CCC(=O)c2ccc(Cl)cc2)CC1	-1% (inactive)
CCCCCCCCCCCCCCC(C(=O)[O-])[n+]1ccccc1 (stereo not drawn)	2% (inactive)

SMILES	growth inhibition
CNC1C(OC2C(OC3C(O)C(O)C(N=C(N)N)C(O)C3N=C(N)N)OC(C)C2(O)CO)OC(CO)C(O)C1O (stereo not drawn)	0% (inactive)
O=C(O)c1ccccc1-c1ccccc1C(=O)Nc1ccc2c(c1)Cc1ccccc1-2	5% (inactive)
O=[N+]([O-])c1cccc2nc3ccccc3c(NCCCN3CCOCC3)c12	16% (inactive)
C=CC(C)(O)CCC1C(=C)C(O)CC2C(C)(C)CCCC12C (stereo not drawn)	-4% (inactive)
CN1c2ccc(Cl)cc2C(=O)NC1c1ccc([N+](=O)[O-])s1 (stereo not drawn)	-5% (inactive)
[O-][n+]1c2ccc(O)cc2nc2ccc(Br)cc21	4% (inactive)
O=C1c2ccccc2-c2nc3ccccc3nc21	-50% (inactive)
CCCCN1C(=O)N(c2ccc(OCC)cc2)C2N(CCCC)C1C(C)(C)C2(C)C (stereo not drawn)	-4% (inactive)
CO[C@H]1C[C@](C)(O)Cc2cc3c(c(O)c21)C(=O)c1c(O)cc2c(c1C3=O)O[C@@H]1O[C@@]2(C)[C@H](O)[C@@H](N(C)C)[C@@H]1O	-28% (inactive)
COc1cc2c(cc1[N+](=O)[O-])C(=O)C(Br)(Br)CCC2	50% (inactive)
O=C1OC(CCl)CN1/N=C/c1ccc([N+](=O)[O-])o1 (stereo not drawn)	-3% (inactive)
CN(C)CCOc1ccc2c(c1)C/C(=C/c1ncc([N+](=O)[O-])n1C)C2=O	31% (inactive)
CCCCCCCCCCCCCCCCCCN(C)CC(COP(=O)([O-])OCC[N+](C)(C)C)OC (stereo not drawn)	21% (inactive)
CC(C)c1ccccc1NC(=O)/C(Cl)=C(\Cl)C(=O)O	1% (inactive)
O=[N+]([O-])C(=C(Sc1ccccc1)Sc1ccccc1)C(Cl)=C(Cl)Cl	2% (inactive)
C(=C\c1ccccc1)/COc1ccccc1C(N1CCOCC1)n1nc2ccccc2n1 (stereo not drawn)	8% (inactive)
O=C1C(Nc2ccccc2)=C(Oc2ccccc2)C(=O)c2ccccc21	5% (inactive)
CCN(CC)CCN1C(=O)c2cccc3cc(OC)cc(c23)C1=O	-10% (inactive)
CN(C)Cc1cc(N=Nc2ccc(Cl)cc2)cc(CN(C)C)c1O	13% (inactive)

Same assay, conditions: S. cerevisiae mgt1 mutant growth inhibition; at 3.7 µM; active compounds read high

SMILES	growth inhibition
O=CC=C(c1ccccc1)c1ccccc1	-6% (inactive)
FC(F)(F)c1nc2nc(Cl)c(Cl)nc2n1CCCN1CCOCC1	5% (inactive)
BrCC[P+](c1ccccc1)(c1ccccc1)c1ccccc1	-53% (inactive)
N#CSc1ccc(S(N)(=O)=O)cc1	-91% (inactive)
O=[N+]([O-])c1ccc2nc3ccccc3cc2c1	-5% (inactive)
O=C(NC(Nc1ccc(F)c(Cl)c1)(C(F)(F)F)C(F)(F)F)C(C(F)(F)F)C(F)(F)F	25% (inactive)
O=C(/C=C\c1ccc(Cl)cc1Cl)c1cccs1	-6% (inactive)
O=C(NCCCCNCCCNC(=O)c1cc(-c2ccccc2)nc2ccccc12)c1cc(-c2ccccc2)nc2ccccc12	2% (inactive)
NC(=NCc1ccccc1)N/N=C\c1ccnc2ccccc12	-3% (inactive)
CCCCN(CCCC)CCSc1ccc(Cl)cc1	-8% (inactive)
COc1cc(C2C3=C(COC3=O)Oc3cc4c(cc32)OCO4)ccc1O (stereo not drawn)	1% (inactive)
C#CCCCc1ccccc1	-14% (inactive)
CCc1ccc(NS(=O)(=O)c2ccccc2)c([N+](=O)[O-])c1	0% (inactive)
COc1ccc(C2c3cc4c(cc3OC(C)(O)C2C)OCO4)c(OC)c1 (stereo not drawn)	-6% (inactive)
COC(=O)c1ccc(CCC2=CC(=O)C(Br)=CC2=O)cc1	-1% (inactive)
NNC(=O)CCc1ccc2ccc3ccccc3c2c1	-3% (inactive)
Cn1c2ccccc2c(=O)c2cc(NC(=O)CCCCC(=O)Nc3ccc4c(c3)c(=O)c3ccccc3n4C)ccc21	6% (inactive)
CC(CC(C)(C)[N+](C)(C)C)[N+](C)(C)C (stereo not drawn)	1% (inactive)
CC1CCN(CCC(=O)c2ccc(Cl)cc2)CC1	4% (inactive)
CCCCCCCCCCCCCCC(C(=O)[O-])[n+]1ccccc1 (stereo not drawn)	-4% (inactive)

SMILES	growth inhibition
CNC1C(OC2C(OC3C(O)C(O)C(N=C(N)N)C(O)C3N=C(N)N)OC(C)C2(O)CO)OC(CO)C(O)C1O (stereo not drawn)	7% (inactive)
O=C(O)c1ccccc1-c1ccccc1C(=O)Nc1ccc2c(c1)Cc1ccccc1-2	7% (inactive)
O=[N+]([O-])c1cccc2nc3ccccc3c(NCCCN3CCOCC3)c12	43% (inactive)
C=CC(C)(O)CCC1C(=C)C(O)CC2C(C)(C)CCCC12C (stereo not drawn)	-16% (inactive)
CN1c2ccc(Cl)cc2C(=O)NC1c1ccc([N+](=O)[O-])s1 (stereo not drawn)	8% (inactive)
[O-][n+]1c2ccc(O)cc2nc2ccc(Br)cc21	21% (inactive)
O=C1c2ccccc2-c2nc3ccccc3nc21	-43% (inactive)
CCCCN1C(=O)N(c2ccc(OCC)cc2)C2N(CCCC)C1C(C)(C)C2(C)C (stereo not drawn)	-7% (inactive)
CO[C@H]1C[C@](C)(O)Cc2cc3c(c(O)c21)C(=O)c1c(O)cc2c(c1C3=O)O[C@@H]1O[C@@]2(C)[C@H](O)[C@@H](N(C)C)[C@@H]1O	-23% (inactive)
COc1cc2c(cc1[N+](=O)[O-])C(=O)C(Br)(Br)CCC2	73% (active)
O=C1OC(CCl)CN1/N=C/c1ccc([N+](=O)[O-])o1 (stereo not drawn)	-8% (inactive)
CN(C)CCOc1ccc2c(c1)C/C(=C/c1ncc([N+](=O)[O-])n1C)C2=O	36% (inactive)
CCCCCCCCCCCCCCCCCCN(C)CC(COP(=O)([O-])OCC[N+](C)(C)C)OC (stereo not drawn)	32% (inactive)
CC(C)c1ccccc1NC(=O)/C(Cl)=C(\Cl)C(=O)O	3% (inactive)
O=[N+]([O-])C(=C(Sc1ccccc1)Sc1ccccc1)C(Cl)=C(Cl)Cl	17% (inactive)
C(=C\c1ccccc1)/COc1ccccc1C(N1CCOCC1)n1nc2ccccc2n1 (stereo not drawn)	9% (inactive)
O=C1C(Nc2ccccc2)=C(Oc2ccccc2)C(=O)c2ccccc21	-2% (inactive)
CCN(CC)CCN1C(=O)c2cccc3cc(OC)cc(c23)C1=O	-12% (inactive)
CN(C)Cc1cc(N=Nc2ccc(Cl)cc2)cc(CN(C)C)c1O	12% (inactive)
